About 83,000 compounds went through this panel and 20% of them were active in at least one assay; those are over-represented in the sample as a whole.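 Each cell line was grown in a 96-well plate and treated with one concentration of compound for 48 hours. Values below 10 were considered active.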 Unmarked numbers belong to inactive results. The source made the active and inactive calls.

The experiment relates to NCI-H23 lung. The experiment is described as follows: NCI-60 one-dose screen, 48 h (100 = growth as untreated, 0 = no growth, -100 = all killed). Particulars: 10 µM unless noted.
Consider `CCCc1cc(NC)nc(S(=O)(=O)CC)n1`, for which the growth is 102%.
The value for `Cc1ccc(Cl)cc1Nc1nc(C(F)(F)F)ccc1C(=O)N/N=C/c1cccnc1` was 37.4%; that for `Cc1ccc(/C=C2\CN(C(=O)OC(C)(C)C)C/C(=C\c3ccc(C)cc3)C2=O)cc1` was 56.6%.
The value for `O=C(Nc1cccc([N+](=O)[O-])c1)c1cc2ccccc2cc1O` was -0.282% (active).
The result for `NC(=O)c1c(NC(=O)c2ccccc2)sc2c1CCC(=O)C2` reads 5.93% (active).
As for `COc1cc(N2C(=O)[C@H](O)C2c2ccc(SC)cc2)cc(OC)c1OC` (stereo not given in full), the growth was 23%.
The value for `Cn1cc(-c2nc(-c3c[nH]c4ccncc34)cs2)c2ccccc21` was 86%.
Regarding `OCCNCCCOc1ccc2ncnc(Nc3ccc(Oc4cccc(C(F)(F)F)c4)c(Cl)c3)c2c1`, the growth was 63.8%.
The value for `O=S(=O)(NCCNc1cc(-c2c(-c3cccc(O)c3)nc3sccn23)ccn1)c1ccc(C(F)(F)F)cc1` was 51.9%; that for `CCOC(=O)c1nc(Nc2ccc(NC(=O)Nc3ccc(F)cc3)cc2)c2ccccc2n1` was 92.3%; that for `CCN1C(=O)N(CC)C2C1NN=c1s/c(=C\c3cccc([N+](=O)[O-])c3)c(=O)n12` (stereo not given) was 36.4%.
`C#Cc1cccc(Nc2ncnc3ccc(-c4cnc(N)nc4)cc23)c1`: the growth was 50%.
For the compound `CCN(CC)CCSc1nc(-c2ccccc2)c(C#N)c(=O)[nH]1`, the growth was 68.9%.
Regarding `CN1C(=O)/C(=C/c2cn(-c3ccccc3)nc2-c2ccccc2)SC1=S`, the growth is 95.4%.
The value for `O=C1Nc2ccccc2/C1=C\c1nc(-c2ccccc2)n2ccccc12` was 85%.

Values taken from PubChem BioAssay (NCI).
